Compound activity deposited in PubChem BioAssay by Center for Chemical Genomics, University of Michigan.
This excerpt belongs to a sample that is enriched for hits.
Dicer inh – blocks human Dicer maturation of pre-miR-21. z-score at 25 µM. 47,000 tested, 6% active. Q9UPY3. cat-ELCCA pre-miR-21 Dicer processing, chemiluminescence; hits give high values; in the data active = z-score above about 3, passing the limit was not always enough;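 also: plate controls were vehicle for no effect and no enzyme for full effect; higher signal means more uncleaved substrate so more Dicer inhibition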
Target sequence (Q9UPY3 whole entry, looked up): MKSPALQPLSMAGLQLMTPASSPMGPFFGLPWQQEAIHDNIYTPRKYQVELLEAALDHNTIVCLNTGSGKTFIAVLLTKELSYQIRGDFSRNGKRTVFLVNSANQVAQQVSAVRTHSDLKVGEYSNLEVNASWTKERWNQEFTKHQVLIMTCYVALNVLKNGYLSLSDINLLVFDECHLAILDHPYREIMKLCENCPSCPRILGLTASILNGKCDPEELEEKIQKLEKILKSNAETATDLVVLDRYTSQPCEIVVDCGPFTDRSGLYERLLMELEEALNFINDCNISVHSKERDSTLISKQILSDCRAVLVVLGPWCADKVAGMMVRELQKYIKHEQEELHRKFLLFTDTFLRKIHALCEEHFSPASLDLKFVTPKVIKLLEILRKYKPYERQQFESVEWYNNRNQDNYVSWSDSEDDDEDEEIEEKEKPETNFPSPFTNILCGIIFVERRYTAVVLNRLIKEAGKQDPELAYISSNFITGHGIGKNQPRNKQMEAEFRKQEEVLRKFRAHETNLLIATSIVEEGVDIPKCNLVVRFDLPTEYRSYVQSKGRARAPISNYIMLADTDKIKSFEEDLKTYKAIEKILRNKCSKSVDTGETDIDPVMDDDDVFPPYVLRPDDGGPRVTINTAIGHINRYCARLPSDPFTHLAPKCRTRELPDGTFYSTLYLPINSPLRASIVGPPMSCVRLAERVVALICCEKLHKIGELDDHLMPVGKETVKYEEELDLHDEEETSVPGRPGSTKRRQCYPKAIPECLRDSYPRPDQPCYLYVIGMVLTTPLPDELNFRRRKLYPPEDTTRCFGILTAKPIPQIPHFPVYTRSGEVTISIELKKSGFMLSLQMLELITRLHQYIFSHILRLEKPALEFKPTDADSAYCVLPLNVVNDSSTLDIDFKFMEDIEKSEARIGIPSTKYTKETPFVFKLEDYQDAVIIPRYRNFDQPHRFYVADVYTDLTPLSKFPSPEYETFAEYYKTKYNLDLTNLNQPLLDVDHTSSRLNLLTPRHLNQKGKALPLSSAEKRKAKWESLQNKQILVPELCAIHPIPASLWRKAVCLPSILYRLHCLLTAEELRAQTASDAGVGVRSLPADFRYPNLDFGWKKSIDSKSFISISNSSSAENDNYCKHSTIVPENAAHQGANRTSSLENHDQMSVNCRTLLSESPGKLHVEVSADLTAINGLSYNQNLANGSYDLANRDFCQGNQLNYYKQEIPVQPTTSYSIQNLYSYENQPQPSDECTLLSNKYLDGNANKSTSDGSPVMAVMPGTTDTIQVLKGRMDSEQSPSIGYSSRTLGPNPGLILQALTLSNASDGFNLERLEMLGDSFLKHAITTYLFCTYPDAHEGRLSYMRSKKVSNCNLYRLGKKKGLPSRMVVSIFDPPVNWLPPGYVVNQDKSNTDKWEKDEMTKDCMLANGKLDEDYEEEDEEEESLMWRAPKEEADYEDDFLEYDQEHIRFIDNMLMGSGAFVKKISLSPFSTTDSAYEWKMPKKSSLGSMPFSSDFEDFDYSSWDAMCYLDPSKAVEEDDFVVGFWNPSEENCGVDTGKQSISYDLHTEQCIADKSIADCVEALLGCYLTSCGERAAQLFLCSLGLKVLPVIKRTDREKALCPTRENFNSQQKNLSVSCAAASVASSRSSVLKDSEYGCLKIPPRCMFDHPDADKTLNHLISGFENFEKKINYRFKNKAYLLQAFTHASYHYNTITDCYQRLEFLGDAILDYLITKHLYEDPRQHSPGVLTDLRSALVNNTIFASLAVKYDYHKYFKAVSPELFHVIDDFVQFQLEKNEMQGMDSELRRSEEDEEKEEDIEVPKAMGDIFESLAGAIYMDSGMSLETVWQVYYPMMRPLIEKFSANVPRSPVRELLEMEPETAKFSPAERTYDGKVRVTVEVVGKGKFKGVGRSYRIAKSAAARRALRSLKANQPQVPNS
Active calls of the source: *.

Results for CCc1nc2c(cnn2-c2ccccc2)c(=O)[nH]1 ?
Dicer inh: 0.56

Results for Cc1nnc(SCc2cc(=O)n3c(nc4ccccc43)[nH]2)s1 ?
Dicer inh: -1.9

What do the screens show for `Cn1c(-c2ccc(Cl)cc2)cnc1SCc1c(Cl)cccc1Cl`?
Dicer inh: -2.8

What do the screens show for `CCOc1ccc(C2C3=C(CCCC3=O)Nc3nc(-c4ccc(OC)cc4)nn32)cc1` (stereo not drawn)?
Dicer inh: -0.07

Results for CC1(C)C(=O)C2(CCCCC2)C(=O)OC1C(=O)c1ccc(Br)cc1 (stereo not drawn) ?
Dicer inh: -0.68

What do the screens show for `CSc1ccccc1NC(=O)c1nn2c(c1Cl)NC(c1ccco1)CC2C(F)(F)F` (stereo not drawn)?
Dicer inh: 4.4*

What do the screens show for `COc1ccc(S(=O)(=O)Nc2ccc3oc4c(c3c2)C(=O)CCC4)cc1`?
Dicer inh: 0.14

Results for O=C1C2C(c3ccccc3)OC3(C(=O)c4ccccc4C3=O)C2C(=O)N1c1ccccc1 (stereo not drawn) ?
Dicer inh: 0.05

How did COC(=O)C(N)CCSC (stereo not drawn) do in these assays?
Dicer inh: -0.52

Results for CCOc1cc(C2Nc3ccc(C(=O)c4ccccc4)cc3NC3=C2C(=O)CCC3)ccc1O (stereo not drawn) ?
Dicer inh: -1.3

What do the screens show for `O=C(Nc1sc2c(c1C(=O)O)CCCC2)c1ccco1`?
Dicer inh: 0.04

How did O=C(NCc1ccc(F)cc1)c1nn2c(c1Cl)NC(c1ccco1)CC2C(F)(F)F (stereo not drawn) do in these assays?
Dicer inh: 5.1*

What do the screens show for `Cc1ccc(CSc2nnc3c(n2)[nH]c2ccc(Br)cc23)cc1`?
Dicer inh: -0.38

How did O=C1Nc2ccc(Br)cc2C(c2ccccc2)C1N1CCCCC1 (stereo not drawn) do in these assays?
Dicer inh: 1.9

What do the screens show for `Cc1ccc(N2C(=O)CC(=O)N(c3ccc(C)c(C)c3)C2=S)cc1C`?
Dicer inh: 0.05

Results for CCCc1c(OCCCOc2ccc3c(=O)c(-c4ccccc4)coc3c2)ccc(C(C)=O)c1O ?
Dicer inh: -1.3

Results for O=C1CC(c2ccccc2Cl)Cc2nc(NCCc3ccccc3)ncc21 (stereo not drawn) ?
Dicer inh: -0.73

Results for O=C(O)CCCC(=O)c1c[nH]c2ccccc12 ?
Dicer inh: 0.77

Results for Cc1ccc(S(=O)(=O)c2ccc(C(=O)Nc3ccc(Cl)cc3)cc2[N+](=O)[O-])cc1 ?
Dicer inh: 2.3

Results for Cc1c(CC(=O)NNS(=O)(=O)c2ccccc2C(F)(F)F)sc2ccc(Cl)cc12 ?
Dicer inh: 0.58

How did Cc1ccc2c(c1)c(C)c(C)n2CC(O)CN1CCOCC1 (stereo not drawn) do in these assays?
Dicer inh: 4.6*

Results for O=C(Nc1ccc(Cl)cc1)N1CCCc2ccccc21 ?
Dicer inh: 4.3*

What do the screens show for `Cc1[nH]c2ccccc2c1C1(O)C(=O)N(CCOc2ccccc2)c2ccccc21` (stereo not drawn)?
Dicer inh: -1.5

What do the screens show for `CC(CC(=O)O)CC(=O)NCc1ccc(Cl)cc1` (stereo not drawn)?
Dicer inh: 3.3*

How did Cc1c(S(=O)(=O)Nc2ccccc2C(=O)NCC2CC2)sc2ccc(Cl)cc12 do in these assays?
Dicer inh: -0.69

What do the screens show for `Cc1ccc(C2CC(c3cccc(C)c3)n3ncnc3N2)cc1` (stereo not drawn)?
Dicer inh: -0.36

Results for COC(=O)c1ccc2ncccc2c1 ?
Dicer inh: -0.59

Results for Cc1ccc(C)c(-c2csc(Nc3ccc(S(N)(=O)=O)cc3)n2)c1 ?
Dicer inh: 5.1*

Results for CSc1nc(-c2cnccn2)nc(-c2ccccc2Cl)c1C#N ?
Dicer inh: -0.15

How did COc1ccc2nc3c(cc2c1)c(=O)n(C)c1c3c(=O)n(C)c(=O)n1C do in these assays?
Dicer inh: -1.7

What do the screens show for `S=C(Nc1ccc(Cl)c(Cl)c1)Nc1cc(-c2cccs2)[nH]n1`?
Dicer inh: -0.42

Results for COc1ccc(C(c2c[nH]c3ccccc23)c2c[nH]c3ccccc23)cc1OC ?
Dicer inh: -0.04

How did C=CCN1C(=O)C2(/C(=C(/O)c3ccc(OC)cc3)C(=O)C(=O)N2CCCOC)c2ccccc21 (stereo not drawn) do in these assays?
Dicer inh: 3.2*

How did Cn1nc(-c2ccccc2)cc1NC(=O)CN1C(=O)c2ccccc2S1(=O)=O do in these assays?
Dicer inh: -0.56

What do the screens show for `CSc1nc(=O)c2cccnc2n1-c1ccc(C)cc1`?
Dicer inh: -0.01

Results for CCOc1ccc2nc(NC(=O)c3cccs3)sc2c1 ?
Dicer inh: 4*

How did CSCCC1Oc2ccccc2C2CC(c3cc(C)ccc3O)=NN12 (stereo not drawn) do in these assays?
Dicer inh: 0.58

What do the screens show for `Cc1cc(C)c(CN2C(=O)C(=O)c3ccccc32)cc1CN1C(=O)C(=O)c2ccccc21`?
Dicer inh: 3.6*

What do the screens show for `CCc1c(O)nc(SCCN(CC)CC)[nH]c1=O`?
Dicer inh: 0

Results for O=c1ccccn1CCOc1ccc(Cl)cc1 ?
Dicer inh: 1

Results for COc1ccc(-c2nc3n(n2)C(c2cccnc2)C2=C(CCCC2=O)N3)cc1 (stereo not drawn) ?
Dicer inh: 1.9

What do the screens show for `Oc1ccccc1C1=NN2C(C1)c1cc(Cl)ccc1OC2c1ccncc1` (stereo not drawn)?
Dicer inh: 2.6

How did Cc1cc(Cl)ccc1N=C(C#N)C1=C(O)c2ccccc2C1=O do in these assays?
Dicer inh: 4.8*

How did COC(=O)c1cc(OC)c(OC)cc1NC(=O)C(C)(C)C do in these assays?
Dicer inh: 2.2

What do the screens show for `Cc1cc2nc(Nc3nc4ccccc4c(=O)[nH]3)nc(C)c2cc1C`?
Dicer inh: -1.1

How did O=c1[nH]c2ccc(S(=O)(=O)NCCc3ccc(F)cc3)cc2[nH]1 do in these assays?
Dicer inh: 1.9

How did Cc1nn(CC(N)=O)c(C)c1[N+](=O)[O-] do in these assays?
Dicer inh: -0.68

Results for CC1=C(C(=O)OC2CCCCC2)C(c2ccncc2)C2=C(CC(C)(C)CC2=O)N1 (stereo not drawn) ?
Dicer inh: -0.19

What do the screens show for `O=C(NCC1NCCc2ccccc21)C1CCCCC1` (stereo not drawn)?
Dicer inh: 1.5

What do the screens show for `CCCCn1c2ccccc2c2ccccc21`?
Dicer inh: 0.42

What do the screens show for `COC(=O)c1c(C)oc2ccc(NS(=O)(=O)c3ccc(Br)cc3)cc12`?
Dicer inh: 0.56

What do the screens show for `O=C(O)CSc1nc2ccccc2n1Cc1ccccc1`?
Dicer inh: -1.6

Results for CS(=O)(=O)N(CC(=O)N1CCc2ccccc2C1)c1cccc2ccccc12 ?
Dicer inh: 1.7

How did CCOC(=O)CSC(=Nc1ccccc1)c1c(-c2c(Cl)cccc2Cl)noc1C do in these assays?
Dicer inh: 0.93

What do the screens show for `Cc1nc(-c2ccc(Cl)cc2)nc2sc(C(=O)c3ccccc3)c(C)c12`?
Dicer inh: 2.1

How did Cc1ccc(C(=O)CC(Sc2ccc3ccccc3c2)c2ccsc2)cc1 (stereo not drawn) do in these assays?
Dicer inh: -3.6

How did Cc1cc(C)nc(N2CCN(C(=O)CSc3nc4ccccc4nc3N3CCCCC3)CC2)n1 do in these assays?
Dicer inh: 2.6

How did Cc1ccc(-c2nnc(Nc3cccc(O)c3)c3ccccc23)cc1S(=O)(=O)N(C)C do in these assays?
Dicer inh: 0.46
